# Measurements from paper PMC7862700, “An all-to-all approach to the identification of sequence-specific readers for epigenetic DNA modifications on cytosine”.
# Legend:
# Assay in all cases: DAPPL (digital affinity profiling via proximity ligation, sequencing); 10 mM Tris-HCl pH 7.5, 50 mM NaCl, 1 mM DTT, 4% glycerol, room temperature, 30 min; GST-TFs on glutathione beads, 16-mer random dsDNA library, 0.1% formaldehyde crosslink after washing; high values mean tight binding
# Conditions in all cases: protein: recombinant; tags: N-terminal GST; dsDNA, one strand shown
# ELK1 = target: T1, ELK1 (Homo sapiens, UniProt P19419 1-428)
# T1 sequence: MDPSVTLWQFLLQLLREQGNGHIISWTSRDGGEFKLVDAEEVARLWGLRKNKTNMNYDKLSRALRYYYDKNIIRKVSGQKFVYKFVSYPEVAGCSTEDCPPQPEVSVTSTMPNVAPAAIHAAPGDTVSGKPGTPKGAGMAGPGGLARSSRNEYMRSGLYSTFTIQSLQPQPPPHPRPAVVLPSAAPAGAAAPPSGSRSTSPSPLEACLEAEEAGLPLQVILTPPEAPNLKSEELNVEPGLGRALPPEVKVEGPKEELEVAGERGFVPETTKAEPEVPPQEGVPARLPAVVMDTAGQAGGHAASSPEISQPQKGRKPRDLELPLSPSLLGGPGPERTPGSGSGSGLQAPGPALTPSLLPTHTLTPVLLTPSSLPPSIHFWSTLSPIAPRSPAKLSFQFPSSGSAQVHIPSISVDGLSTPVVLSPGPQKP
# Method in brief: (§1)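 The binding signal reported is, for every hexamer, its read frequency for a factor over its read frequency for the tag-only sample. Reads came from pools of yeast-expressed, GST-fused human transcription factors on glutathione beads, barcoded with DNA and mixed with that sample, which were incubated with 200 nmole of a random double-stranded 16-mer DNA library in Tris/NaCl/DTT/glycerol buffer at room temperature for 30 min. After washing, the pools were crosslinked with 0.1% formaldehyde, proximity-ligated with BsaI/T4 ligase for 1 h at 37 °C, PCR-amplified and sequenced on an Illumina NextSeq500.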
# GABPA = target: T2, GABPA (Homo sapiens, UniProt Q06546 1-454)
# T2 sequence: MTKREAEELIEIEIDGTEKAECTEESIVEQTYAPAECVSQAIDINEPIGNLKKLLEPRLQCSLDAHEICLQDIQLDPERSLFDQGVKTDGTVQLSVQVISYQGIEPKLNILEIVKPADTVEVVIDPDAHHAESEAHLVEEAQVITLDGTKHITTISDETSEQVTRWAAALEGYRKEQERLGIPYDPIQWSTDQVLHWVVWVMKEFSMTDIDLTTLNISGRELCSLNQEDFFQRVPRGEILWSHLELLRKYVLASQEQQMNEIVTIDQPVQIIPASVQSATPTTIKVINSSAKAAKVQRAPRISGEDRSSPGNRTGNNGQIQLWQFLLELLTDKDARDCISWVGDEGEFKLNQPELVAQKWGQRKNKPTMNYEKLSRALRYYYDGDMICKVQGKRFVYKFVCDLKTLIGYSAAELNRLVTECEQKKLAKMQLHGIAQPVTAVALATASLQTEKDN
# Method in brief: as §1
# ELF1 = ELF1 (Homo sapiens, UniProt P32519 1-619)
# Chain of ELF1 (P32519 whole entry): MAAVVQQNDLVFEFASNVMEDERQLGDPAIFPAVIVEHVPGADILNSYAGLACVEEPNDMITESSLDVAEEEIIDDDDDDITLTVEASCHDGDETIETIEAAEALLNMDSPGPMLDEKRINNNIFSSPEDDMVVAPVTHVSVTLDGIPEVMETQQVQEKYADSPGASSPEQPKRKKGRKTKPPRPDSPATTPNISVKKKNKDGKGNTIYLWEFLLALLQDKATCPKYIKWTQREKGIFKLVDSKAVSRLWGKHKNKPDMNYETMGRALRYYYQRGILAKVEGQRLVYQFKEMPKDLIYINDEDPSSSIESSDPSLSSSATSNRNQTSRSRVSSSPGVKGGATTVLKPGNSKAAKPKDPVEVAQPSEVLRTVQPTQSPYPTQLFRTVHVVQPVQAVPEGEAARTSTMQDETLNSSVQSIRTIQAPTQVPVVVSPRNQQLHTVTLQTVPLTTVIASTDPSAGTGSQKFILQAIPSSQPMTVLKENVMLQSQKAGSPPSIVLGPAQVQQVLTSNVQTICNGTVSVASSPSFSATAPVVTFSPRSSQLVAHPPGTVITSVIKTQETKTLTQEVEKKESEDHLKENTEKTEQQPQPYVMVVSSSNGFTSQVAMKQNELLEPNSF
# Method in brief: as §1
# EHF = target: T3, EHF (Homo sapiens, UniProt Q9NZC4 1-300)
# T3 sequence: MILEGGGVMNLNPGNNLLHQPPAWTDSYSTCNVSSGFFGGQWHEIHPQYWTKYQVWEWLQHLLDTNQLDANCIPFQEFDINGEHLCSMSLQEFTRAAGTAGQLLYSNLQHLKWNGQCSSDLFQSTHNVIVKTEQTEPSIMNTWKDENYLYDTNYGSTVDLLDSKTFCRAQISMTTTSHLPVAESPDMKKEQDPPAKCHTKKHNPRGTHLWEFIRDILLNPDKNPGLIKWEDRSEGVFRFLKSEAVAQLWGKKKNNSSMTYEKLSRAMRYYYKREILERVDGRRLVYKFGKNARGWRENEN
# Method in brief: as §1
# SPIB = SPIB (Homo sapiens, UniProt Q01892 1-262)
# Chain of SPIB (Q01892 whole entry): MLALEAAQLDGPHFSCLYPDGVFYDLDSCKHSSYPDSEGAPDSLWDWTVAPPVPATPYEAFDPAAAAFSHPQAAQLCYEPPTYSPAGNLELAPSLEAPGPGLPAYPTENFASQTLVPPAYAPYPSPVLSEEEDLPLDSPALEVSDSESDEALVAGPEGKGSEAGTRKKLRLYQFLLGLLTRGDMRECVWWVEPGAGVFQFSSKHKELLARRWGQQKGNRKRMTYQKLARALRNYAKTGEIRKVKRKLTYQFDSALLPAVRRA
# Method in brief: as §1
# FEV = target: T4, FEV (Homo sapiens, UniProt Q99581 1-238)
# T4 sequence: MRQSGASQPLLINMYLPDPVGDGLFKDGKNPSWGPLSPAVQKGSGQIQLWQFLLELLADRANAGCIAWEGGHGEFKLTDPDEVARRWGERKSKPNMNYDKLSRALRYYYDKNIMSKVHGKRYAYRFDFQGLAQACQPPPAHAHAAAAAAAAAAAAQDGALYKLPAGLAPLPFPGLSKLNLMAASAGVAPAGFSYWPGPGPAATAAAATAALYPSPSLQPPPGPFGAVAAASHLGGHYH
# Method in brief: as §1
# ETV5 = ETV5 (Homo sapiens, UniProt P41161 1-510)
# Chain of ETV5 (P41161 whole entry): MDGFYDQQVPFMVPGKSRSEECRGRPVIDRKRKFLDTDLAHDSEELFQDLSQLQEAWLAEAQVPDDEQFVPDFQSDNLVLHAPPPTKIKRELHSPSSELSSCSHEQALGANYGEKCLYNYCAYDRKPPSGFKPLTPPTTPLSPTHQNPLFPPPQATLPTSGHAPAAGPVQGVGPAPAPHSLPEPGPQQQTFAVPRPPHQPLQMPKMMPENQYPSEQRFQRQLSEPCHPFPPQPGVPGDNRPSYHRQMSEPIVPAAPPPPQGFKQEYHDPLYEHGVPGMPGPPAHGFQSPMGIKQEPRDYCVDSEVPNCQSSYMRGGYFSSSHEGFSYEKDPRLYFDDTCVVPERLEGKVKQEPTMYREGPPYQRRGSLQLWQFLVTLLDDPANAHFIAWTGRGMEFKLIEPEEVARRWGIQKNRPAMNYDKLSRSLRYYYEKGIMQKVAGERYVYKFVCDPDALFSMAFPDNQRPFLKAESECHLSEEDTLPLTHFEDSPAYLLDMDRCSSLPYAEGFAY
# Method in brief: as §1
# ELF4 = ELF4 (Homo sapiens, UniProt Q99607 1-663)
# Chain of ELF4 (Q99607 whole entry): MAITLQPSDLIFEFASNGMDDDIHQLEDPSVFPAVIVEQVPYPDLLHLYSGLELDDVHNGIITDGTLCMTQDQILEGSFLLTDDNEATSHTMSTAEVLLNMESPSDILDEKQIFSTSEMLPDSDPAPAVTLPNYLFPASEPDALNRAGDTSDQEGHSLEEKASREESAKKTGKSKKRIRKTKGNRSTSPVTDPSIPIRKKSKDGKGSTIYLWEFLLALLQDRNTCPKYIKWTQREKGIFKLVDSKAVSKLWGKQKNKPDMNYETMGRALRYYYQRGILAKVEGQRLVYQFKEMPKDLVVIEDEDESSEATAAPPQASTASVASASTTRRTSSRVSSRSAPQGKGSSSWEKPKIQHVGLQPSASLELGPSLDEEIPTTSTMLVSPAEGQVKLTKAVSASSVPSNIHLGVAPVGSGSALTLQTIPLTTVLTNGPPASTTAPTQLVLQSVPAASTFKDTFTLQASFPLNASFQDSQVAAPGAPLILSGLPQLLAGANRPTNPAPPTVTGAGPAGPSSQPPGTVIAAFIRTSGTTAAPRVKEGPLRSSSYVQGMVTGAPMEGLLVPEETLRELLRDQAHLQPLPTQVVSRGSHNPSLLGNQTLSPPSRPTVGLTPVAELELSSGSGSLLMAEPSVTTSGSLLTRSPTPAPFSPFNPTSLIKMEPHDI
# Method in brief: as §1
# ELK4 = target: T5, ELK4 (Homo sapiens, UniProt P28324-2 1-405)
# T5 sequence: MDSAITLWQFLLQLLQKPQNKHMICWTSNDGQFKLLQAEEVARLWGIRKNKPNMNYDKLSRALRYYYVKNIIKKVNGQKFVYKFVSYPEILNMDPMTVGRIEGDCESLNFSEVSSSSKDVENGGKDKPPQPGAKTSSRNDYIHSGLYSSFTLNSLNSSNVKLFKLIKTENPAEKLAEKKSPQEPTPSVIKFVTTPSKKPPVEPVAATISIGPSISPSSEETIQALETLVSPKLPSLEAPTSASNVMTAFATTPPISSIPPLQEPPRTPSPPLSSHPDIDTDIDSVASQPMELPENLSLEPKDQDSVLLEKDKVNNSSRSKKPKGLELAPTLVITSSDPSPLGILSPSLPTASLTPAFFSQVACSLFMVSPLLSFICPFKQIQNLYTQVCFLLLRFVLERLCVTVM
# Method in brief: as §1
# ETV2 = target: T6, ETV2 (Homo sapiens, UniProt O00321 1-342)
# T6 sequence: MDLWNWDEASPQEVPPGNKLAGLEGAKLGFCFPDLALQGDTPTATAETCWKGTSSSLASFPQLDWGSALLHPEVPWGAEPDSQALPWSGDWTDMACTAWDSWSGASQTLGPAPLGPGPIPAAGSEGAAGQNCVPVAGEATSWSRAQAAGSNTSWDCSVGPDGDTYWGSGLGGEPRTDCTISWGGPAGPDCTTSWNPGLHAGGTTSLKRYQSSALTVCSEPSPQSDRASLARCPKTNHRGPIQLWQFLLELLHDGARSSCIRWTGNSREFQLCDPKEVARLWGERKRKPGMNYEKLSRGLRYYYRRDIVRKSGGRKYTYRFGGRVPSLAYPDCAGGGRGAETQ
# Method in brief: as §1
# ELF3 = target: T7, ELF3 (Homo sapiens, UniProt P78545 1-371)
# T7 sequence: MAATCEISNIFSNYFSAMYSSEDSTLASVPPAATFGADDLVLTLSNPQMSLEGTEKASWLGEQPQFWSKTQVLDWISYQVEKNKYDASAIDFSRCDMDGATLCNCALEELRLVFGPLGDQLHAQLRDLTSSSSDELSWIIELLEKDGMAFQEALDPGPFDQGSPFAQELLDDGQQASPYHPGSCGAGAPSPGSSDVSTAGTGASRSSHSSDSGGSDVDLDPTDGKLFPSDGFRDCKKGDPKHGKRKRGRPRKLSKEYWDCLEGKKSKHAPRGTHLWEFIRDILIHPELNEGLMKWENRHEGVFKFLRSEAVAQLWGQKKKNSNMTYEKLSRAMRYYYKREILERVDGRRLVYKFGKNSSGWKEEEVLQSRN
# Method in brief: as §1
# ETV1 = ETV1 (Homo sapiens, UniProt P50549 1-477)
# Chain of ETV1 (P50549 whole entry): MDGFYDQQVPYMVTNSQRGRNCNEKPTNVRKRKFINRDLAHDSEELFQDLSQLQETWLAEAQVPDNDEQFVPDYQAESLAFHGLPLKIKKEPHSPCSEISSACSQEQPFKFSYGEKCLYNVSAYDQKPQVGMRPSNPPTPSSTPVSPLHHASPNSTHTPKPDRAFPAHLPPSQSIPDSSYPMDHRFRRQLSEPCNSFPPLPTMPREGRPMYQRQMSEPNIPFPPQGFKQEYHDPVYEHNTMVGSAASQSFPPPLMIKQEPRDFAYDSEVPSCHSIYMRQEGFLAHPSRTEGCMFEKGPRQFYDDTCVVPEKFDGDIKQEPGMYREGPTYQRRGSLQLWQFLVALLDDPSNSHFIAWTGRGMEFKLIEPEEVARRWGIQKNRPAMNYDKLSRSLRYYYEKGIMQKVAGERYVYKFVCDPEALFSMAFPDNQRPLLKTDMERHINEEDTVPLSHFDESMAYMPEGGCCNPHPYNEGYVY
# Method in brief: as §1
# ERF = target: T8, ERF (Homo sapiens, UniProt P50548 1-548)
# T8 sequence: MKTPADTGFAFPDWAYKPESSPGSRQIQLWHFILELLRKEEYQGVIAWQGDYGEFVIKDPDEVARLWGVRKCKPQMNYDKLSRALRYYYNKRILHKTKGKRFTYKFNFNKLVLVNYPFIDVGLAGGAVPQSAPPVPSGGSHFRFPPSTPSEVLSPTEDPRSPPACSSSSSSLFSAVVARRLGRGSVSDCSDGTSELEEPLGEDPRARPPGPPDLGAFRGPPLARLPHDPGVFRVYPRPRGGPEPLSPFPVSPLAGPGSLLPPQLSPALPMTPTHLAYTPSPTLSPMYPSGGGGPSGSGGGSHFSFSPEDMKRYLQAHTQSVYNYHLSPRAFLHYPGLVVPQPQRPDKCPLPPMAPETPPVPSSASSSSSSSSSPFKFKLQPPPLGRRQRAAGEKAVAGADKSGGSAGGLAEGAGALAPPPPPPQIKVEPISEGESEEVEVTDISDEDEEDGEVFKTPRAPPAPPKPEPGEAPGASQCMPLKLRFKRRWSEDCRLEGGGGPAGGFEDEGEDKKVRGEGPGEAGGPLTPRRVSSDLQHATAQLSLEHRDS
# Method in brief: as §1
# ETV3L = target: T9, ETV3L (Homo sapiens, UniProt Q6ZN32 1-361)
# T9 sequence: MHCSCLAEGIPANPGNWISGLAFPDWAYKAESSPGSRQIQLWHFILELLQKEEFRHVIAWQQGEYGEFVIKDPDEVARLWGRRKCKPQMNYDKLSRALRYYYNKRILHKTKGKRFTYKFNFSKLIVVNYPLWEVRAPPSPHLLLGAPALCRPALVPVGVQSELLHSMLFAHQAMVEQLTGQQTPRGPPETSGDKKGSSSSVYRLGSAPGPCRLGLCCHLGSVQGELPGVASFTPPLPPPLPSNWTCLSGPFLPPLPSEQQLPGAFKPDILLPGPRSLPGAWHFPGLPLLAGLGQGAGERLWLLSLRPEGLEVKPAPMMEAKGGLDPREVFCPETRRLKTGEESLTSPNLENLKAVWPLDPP
# Method in brief: as §1
# ETS2 = target: T10, ETS2 (Homo sapiens, UniProt P15036 1-469)
# T10 sequence: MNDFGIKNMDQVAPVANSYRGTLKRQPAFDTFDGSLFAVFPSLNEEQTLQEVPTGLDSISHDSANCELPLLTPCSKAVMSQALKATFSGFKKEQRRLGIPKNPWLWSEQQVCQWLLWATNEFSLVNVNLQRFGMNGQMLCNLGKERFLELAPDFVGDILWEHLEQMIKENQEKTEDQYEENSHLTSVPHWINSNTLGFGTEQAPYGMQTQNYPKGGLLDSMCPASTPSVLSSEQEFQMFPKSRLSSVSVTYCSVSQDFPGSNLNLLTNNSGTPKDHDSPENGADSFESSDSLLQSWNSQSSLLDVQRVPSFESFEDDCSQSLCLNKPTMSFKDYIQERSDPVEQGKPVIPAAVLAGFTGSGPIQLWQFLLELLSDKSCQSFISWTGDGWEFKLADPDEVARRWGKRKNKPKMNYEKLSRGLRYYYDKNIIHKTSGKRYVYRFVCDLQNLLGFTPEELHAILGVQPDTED
# Method in brief: as §1
# SPDEF = target: T11, SPDEF (Homo sapiens, UniProt O95238 1-335)
# T11 sequence: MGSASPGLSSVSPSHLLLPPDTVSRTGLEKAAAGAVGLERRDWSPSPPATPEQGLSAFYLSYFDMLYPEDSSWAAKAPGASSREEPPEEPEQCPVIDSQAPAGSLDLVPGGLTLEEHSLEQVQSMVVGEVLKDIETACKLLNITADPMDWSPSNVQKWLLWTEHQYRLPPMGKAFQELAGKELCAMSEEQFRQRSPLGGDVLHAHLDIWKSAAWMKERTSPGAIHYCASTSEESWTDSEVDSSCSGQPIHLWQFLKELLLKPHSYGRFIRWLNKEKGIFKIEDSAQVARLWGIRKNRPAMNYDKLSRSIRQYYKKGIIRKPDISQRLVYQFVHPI
# Method in brief: as §1
# ETV7 = target: T12, ETV7 (Homo sapiens, UniProt Q9Y603 1-341)
# T12 sequence: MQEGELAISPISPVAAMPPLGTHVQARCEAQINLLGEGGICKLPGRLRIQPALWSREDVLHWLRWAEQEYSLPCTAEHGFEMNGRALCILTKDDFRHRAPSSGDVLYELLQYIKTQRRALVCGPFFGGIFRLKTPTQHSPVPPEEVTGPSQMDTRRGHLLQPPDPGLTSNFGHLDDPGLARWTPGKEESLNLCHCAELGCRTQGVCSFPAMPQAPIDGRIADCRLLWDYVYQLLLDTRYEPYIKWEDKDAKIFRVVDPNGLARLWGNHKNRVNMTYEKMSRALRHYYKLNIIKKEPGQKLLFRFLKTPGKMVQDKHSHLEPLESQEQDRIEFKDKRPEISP
# Method in brief: as §1
# ETV3 = target: T13, ETV3 (Homo sapiens, UniProt P41162-2 1-143)
# T13 sequence: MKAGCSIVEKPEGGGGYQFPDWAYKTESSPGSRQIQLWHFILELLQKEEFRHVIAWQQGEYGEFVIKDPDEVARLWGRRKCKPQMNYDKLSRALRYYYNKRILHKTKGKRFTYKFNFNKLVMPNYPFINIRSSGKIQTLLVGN
# Method in brief: as §1
# ETV6 = ETV6 (Homo sapiens, UniProt P41212 1-452)
# Chain of ETV6 (P41212 whole entry): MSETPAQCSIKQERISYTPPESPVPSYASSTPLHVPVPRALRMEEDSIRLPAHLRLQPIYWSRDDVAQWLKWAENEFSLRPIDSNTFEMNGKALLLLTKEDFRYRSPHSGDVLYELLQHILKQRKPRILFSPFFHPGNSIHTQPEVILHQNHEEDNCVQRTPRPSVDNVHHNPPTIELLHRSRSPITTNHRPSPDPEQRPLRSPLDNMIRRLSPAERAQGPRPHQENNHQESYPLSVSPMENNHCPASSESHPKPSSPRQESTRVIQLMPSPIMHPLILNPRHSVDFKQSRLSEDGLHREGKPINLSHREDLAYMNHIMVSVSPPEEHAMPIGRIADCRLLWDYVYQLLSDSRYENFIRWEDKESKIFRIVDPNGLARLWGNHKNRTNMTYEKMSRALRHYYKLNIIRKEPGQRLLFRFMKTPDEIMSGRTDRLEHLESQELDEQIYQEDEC
# Method in brief: as §1
sequence,measurement,setting,value
CATTAA,binding signal,ELK1,"1 fold enrichment (6-mer frequency, TF over GST control)"
same,binding signal,GABPA,"1.12 fold enrichment (6-mer frequency, TF over GST control)"
same,binding signal,ELF1,"1.07 fold enrichment (6-mer frequency, TF over GST control)"
same,binding signal,EHF,"1.01 fold enrichment (6-mer frequency, TF over GST control)"
same,binding signal,SPIB,"1.04 fold enrichment (6-mer frequency, TF over GST control)"
same,binding signal,FEV,"1.01 fold enrichment (6-mer frequency, TF over GST control)"
same,binding signal,ETV5,"1.07 fold enrichment (6-mer frequency, TF over GST control)"
same,binding signal,ELF4,"1.07 fold enrichment (6-mer frequency, TF over GST control)"
same,binding signal,ELK4,"1.02 fold enrichment (6-mer frequency, TF over GST control)"
same,binding signal,ETV2,"1.04 fold enrichment (6-mer frequency, TF over GST control)"
same,binding signal,ELF3,"1.05 fold enrichment (6-mer frequency, TF over GST control)"
same,binding signal,ETV1,"1.12 fold enrichment (6-mer frequency, TF over GST control)"
same,binding signal,ERF,"1.1 fold enrichment (6-mer frequency, TF over GST control)"
same,binding signal,ETV3L,"1.1 fold enrichment (6-mer frequency, TF over GST control)"
same,binding signal,ETS2,"1.04 fold enrichment (6-mer frequency, TF over GST control)"
same,binding signal,SPDEF,"1.01 fold enrichment (6-mer frequency, TF over GST control)"
same,binding signal,ETV7,"1.05 fold enrichment (6-mer frequency, TF over GST control)"
same,binding signal,ETV3,"1.02 fold enrichment (6-mer frequency, TF over GST control)"
same,binding signal,ETV6,"1.03 fold enrichment (6-mer frequency, TF over GST control)"
